Results reported in the supplement of paper PMC10849652.
The full data set covers some 7,900 targets. This sample favours those with a hit. About 0.6% of all pairs of compound and target were hits.

Compound: C/C(=N\NC(=O)C1=CC(=CC=C1)S(=O)(=O)N2CCOCC2)/C3=C(C=CC(=C3)Cl)O
Test: log2 fold change, soluble protein after heating vs DMSO (PISA); higher = thermal stabilisation; K562 cells, 10 uM, 30 min; active = over 0.2 and 3.5 SD of the protein, either way, in both replicates (recomputed)
Outline: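 Values are thermal stability changes relative to control samples and are taken from duplicates. They are stated as log2 fold changes. Before quantification by TMTpro 16plex LC-MS/MS with equalised channel sums, K562 cells at 2×10^6 cells/mL were treated with 10 μM compound for 30 min, heated in aliquots for 3 min across 48°C-58°C, pooled, extracted in PBS with 0.5% NP-40 at 4°C, and centrifuged at 21,000xg for 90 min to give the soluble supernatant.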

Sequence of UniProt Q9HBL8 (Q9HBL8 whole entry, looked up): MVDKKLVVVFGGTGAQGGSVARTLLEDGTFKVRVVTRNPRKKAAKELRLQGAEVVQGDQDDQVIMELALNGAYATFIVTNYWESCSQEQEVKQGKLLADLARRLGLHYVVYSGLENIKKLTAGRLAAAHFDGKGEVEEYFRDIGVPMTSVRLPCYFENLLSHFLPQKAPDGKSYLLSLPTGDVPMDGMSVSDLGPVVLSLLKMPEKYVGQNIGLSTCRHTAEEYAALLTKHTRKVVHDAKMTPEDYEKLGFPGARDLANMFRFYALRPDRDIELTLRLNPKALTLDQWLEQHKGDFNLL
Sequence of UniProt Q92621 (Q92621 whole entry, looked up): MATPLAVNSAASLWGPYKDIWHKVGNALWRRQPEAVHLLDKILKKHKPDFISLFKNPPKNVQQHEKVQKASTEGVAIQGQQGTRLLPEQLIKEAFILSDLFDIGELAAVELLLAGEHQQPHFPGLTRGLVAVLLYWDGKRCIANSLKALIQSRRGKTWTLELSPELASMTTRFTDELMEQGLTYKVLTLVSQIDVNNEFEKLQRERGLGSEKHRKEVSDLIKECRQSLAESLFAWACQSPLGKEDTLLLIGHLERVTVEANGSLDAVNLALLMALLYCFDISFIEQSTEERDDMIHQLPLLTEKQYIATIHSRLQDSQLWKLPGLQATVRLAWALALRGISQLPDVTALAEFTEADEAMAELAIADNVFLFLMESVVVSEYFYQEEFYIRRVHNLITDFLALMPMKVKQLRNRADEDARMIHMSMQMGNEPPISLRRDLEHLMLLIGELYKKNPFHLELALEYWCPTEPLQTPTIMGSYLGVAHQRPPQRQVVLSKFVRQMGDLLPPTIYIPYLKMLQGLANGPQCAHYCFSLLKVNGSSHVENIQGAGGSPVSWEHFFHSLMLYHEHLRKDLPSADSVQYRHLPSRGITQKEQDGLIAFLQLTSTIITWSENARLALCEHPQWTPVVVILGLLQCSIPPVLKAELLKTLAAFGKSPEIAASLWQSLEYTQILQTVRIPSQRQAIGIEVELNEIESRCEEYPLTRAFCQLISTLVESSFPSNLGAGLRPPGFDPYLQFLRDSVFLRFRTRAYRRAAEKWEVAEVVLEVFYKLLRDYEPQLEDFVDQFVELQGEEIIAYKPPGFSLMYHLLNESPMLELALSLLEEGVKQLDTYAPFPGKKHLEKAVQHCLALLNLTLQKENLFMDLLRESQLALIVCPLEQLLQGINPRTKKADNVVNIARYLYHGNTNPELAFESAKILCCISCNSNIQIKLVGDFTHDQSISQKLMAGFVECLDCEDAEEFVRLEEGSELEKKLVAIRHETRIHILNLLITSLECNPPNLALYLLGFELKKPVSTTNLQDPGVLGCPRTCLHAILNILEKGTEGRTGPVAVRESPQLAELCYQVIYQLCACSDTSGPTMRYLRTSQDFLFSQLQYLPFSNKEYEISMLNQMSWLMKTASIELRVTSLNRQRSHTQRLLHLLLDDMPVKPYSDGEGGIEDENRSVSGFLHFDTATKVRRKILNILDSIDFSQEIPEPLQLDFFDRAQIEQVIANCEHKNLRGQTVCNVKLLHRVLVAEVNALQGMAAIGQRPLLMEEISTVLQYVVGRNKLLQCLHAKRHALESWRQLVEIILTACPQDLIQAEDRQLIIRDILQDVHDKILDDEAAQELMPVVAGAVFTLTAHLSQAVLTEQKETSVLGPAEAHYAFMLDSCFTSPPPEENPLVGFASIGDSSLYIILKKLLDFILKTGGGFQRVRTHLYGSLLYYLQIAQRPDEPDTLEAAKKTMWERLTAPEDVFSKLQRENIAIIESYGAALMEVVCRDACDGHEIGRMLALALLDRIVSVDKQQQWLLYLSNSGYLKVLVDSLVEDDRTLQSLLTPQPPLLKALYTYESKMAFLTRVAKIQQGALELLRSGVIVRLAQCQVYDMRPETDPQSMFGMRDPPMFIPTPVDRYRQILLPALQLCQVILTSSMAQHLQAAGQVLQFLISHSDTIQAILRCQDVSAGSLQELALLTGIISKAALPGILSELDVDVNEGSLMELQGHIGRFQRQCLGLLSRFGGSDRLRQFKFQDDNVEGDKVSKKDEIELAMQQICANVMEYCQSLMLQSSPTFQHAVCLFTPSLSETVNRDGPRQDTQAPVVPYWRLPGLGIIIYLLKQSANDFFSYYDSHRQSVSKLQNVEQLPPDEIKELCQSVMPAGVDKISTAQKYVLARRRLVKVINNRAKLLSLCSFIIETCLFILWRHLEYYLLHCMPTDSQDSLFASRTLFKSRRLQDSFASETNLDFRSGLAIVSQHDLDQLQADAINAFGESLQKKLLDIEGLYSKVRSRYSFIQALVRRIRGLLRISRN
Sequence of UniProt O43847 (O43847 whole entry, looked up): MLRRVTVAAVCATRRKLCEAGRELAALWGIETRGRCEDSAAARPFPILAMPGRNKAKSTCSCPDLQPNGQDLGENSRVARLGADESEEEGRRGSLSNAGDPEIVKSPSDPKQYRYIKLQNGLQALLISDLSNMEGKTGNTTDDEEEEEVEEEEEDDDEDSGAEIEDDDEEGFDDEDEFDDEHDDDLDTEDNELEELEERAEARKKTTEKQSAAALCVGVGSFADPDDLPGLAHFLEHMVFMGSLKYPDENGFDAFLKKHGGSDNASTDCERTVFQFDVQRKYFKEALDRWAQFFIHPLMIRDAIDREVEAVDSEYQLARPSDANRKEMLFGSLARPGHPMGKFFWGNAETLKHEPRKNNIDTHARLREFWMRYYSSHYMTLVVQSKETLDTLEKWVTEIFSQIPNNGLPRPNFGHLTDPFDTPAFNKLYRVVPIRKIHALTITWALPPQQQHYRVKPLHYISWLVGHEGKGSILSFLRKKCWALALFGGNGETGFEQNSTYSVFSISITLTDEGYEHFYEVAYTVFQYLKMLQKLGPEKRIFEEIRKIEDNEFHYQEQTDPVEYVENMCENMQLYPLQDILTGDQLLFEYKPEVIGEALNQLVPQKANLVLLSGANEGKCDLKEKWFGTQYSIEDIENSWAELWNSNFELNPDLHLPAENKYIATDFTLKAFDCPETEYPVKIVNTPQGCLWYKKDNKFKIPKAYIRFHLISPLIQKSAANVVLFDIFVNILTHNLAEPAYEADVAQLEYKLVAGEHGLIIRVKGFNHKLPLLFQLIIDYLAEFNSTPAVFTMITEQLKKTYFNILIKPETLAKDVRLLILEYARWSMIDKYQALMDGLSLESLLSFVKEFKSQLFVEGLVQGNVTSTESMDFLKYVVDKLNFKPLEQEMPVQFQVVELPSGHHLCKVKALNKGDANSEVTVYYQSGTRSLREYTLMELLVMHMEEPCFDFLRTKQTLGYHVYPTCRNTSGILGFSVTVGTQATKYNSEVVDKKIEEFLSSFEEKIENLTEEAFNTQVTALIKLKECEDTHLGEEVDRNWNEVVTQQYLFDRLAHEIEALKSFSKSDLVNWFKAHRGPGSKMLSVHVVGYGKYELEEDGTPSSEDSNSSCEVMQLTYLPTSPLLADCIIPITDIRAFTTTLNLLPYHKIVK
Sequence of UniProt P25208 (P25208 whole entry, looked up): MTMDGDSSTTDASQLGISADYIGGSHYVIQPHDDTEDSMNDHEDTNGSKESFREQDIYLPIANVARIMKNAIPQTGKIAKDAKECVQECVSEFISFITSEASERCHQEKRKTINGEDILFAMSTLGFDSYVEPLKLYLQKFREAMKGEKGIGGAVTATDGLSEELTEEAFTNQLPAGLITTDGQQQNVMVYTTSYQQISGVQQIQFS
Sequence of UniProt O15118 (O15118 whole entry, looked up): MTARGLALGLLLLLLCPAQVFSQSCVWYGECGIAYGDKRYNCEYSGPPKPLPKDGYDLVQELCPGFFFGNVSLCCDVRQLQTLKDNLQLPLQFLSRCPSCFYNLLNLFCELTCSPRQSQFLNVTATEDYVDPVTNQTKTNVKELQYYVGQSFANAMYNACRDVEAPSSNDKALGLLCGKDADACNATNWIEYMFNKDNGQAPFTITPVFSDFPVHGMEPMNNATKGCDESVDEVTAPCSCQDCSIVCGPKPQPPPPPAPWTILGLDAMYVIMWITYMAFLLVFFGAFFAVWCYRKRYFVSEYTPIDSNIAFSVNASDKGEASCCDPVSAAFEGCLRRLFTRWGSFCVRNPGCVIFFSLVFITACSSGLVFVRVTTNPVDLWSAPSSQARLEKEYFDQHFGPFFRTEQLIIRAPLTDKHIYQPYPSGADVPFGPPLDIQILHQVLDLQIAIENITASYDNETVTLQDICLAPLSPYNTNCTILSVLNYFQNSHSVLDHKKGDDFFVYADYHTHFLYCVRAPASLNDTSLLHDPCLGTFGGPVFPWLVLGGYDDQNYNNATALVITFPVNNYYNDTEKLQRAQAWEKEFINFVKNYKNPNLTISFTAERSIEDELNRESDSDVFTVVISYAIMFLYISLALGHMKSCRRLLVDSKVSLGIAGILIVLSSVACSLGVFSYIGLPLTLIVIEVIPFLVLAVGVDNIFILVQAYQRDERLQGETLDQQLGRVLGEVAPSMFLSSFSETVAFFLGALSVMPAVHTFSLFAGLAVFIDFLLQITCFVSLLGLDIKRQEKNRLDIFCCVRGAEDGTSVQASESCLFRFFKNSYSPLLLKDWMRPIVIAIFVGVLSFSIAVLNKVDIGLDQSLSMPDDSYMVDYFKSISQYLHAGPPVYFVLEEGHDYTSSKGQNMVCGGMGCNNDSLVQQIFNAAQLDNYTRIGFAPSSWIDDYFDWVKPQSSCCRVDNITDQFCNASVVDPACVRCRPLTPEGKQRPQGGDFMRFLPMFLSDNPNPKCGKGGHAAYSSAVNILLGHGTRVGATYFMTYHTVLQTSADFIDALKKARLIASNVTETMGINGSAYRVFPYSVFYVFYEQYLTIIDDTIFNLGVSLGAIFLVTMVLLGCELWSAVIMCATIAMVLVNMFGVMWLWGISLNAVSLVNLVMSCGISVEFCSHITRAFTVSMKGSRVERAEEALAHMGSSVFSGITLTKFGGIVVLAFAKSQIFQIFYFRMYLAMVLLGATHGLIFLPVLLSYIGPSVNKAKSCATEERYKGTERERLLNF
Sequence of UniProt Q9UI09 (Q9UI09 whole entry, looked up): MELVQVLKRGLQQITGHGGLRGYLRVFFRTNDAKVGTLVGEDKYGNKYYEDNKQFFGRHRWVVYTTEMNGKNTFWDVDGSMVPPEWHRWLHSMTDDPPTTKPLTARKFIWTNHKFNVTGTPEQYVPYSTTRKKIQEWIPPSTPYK

log2 fold change, inactive:
NPC1 (UniProt O15118) -0.033, NFX1 (UniProt Q12986) -0.024, NME7 (UniProt Q9Y5B8) 0.058, NOP53 (UniProt Q9NZM5) -0.272, OAT (UniProt P04181) 0.099, NDUFS4 (UniProt O43181) -0.031, OTUD6B (UniProt Q8N6M0) 0.117, NDUFB8 (UniProt O95169) -0.047, NISCH (UniProt Q9Y2I1) 0.1, OSBPL3 (UniProt Q9H4L5) 0.15, NFYB (UniProt P25208) -0.102, NA isoform 3 (UniProt Q4G0T1) 0, NUMB (UniProt P49757) -0.012, NFATC3 (UniProt Q12968) 0.197, NAGPA (UniProt Q9UK23) 0.023, OXSR1 (UniProt O95747) 0.091, MTHFD1 (UniProt P11586) 0.058, OTULIN (UniProt Q96BN8) 0.054, NEK3 (UniProt P51956) -0.011, MRPS15 (UniProt P82914) -0.201, NMRAL1 (UniProt Q9HBL8) -0.118, MON2 isoform 5 (UniProt Q7Z3U7) 0.034, NPM3 (UniProt O75607) -0.104, ORC5 (UniProt O43913) 0.177, MLST8 (UniProt Q9BVC4) 0.049, MON1B (UniProt Q7L1V2) 0.04, NRDC isoform 2 (UniProt O43847) 0.081, NDUFA12 (UniProt Q9UI09) 0.011, MORC2 (UniProt Q9Y6X9) 0.033, NDUFB1 (UniProt O75438) -0.016, NCKAP1 isoform 2 (UniProt Q9Y2A7) 0.096, MTHFS (UniProt P49914) 0.062, NUP205 (UniProt Q92621) 0.131, MT-ATP6 (UniProt P00846) 0.146, NELFCD (UniProt Q8IXH7) 0.034, MLX (UniProt Q9UH92) 0.135, MRFAP1 (UniProt Q9Y605) -0.019, NSMCE2 (UniProt Q96MF7) 0.012, NNMT (UniProt P40261) 0.062
